# GRP78 ERSR act – ER stress response induction in glioma | U87-MG GRP78 promoter luciferase reporter, 16 h | Potency, µM, inactives show top-dose activation, actives largely listed as activators | actives 0.02% (n = 420,000); note: series mostly up to about 76 µM; % of control where 0% means no effect; nearly all actives have a fitted effect of over 35% in size
#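 ERSR induction read as luciferase luminescence (Bright-Glo, 10 min at room temperature) in stably transfected human U87-MG glioma cells exposed to compounds for 16 h, using GRP78 as sensor.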
# VDR inh – blocks the human vitamin D receptor; AID 504847; actives 0.93% (n = 400,000); Potency, µM, for the others: max response, negative = inhibition, usual class: inhibitors; VDR-SRC2-3 peptide fluorescence polarization, 2 h; note: % is set by controls: 0 for no effect and ±100 for the full control effect
# Target sequence (P11473 whole entry, looked up): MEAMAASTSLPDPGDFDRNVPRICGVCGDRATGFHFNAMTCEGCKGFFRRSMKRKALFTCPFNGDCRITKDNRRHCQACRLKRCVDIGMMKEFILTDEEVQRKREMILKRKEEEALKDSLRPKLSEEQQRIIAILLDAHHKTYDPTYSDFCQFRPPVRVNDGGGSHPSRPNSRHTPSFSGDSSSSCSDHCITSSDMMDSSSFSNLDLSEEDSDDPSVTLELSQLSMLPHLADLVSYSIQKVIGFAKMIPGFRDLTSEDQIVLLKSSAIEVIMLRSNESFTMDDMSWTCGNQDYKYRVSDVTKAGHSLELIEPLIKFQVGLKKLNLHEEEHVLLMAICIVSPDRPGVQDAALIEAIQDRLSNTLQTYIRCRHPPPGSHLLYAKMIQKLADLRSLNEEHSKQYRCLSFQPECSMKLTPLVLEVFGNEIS
#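 Two reagent solutions held at 4 deg C in the dark were dispensed, compounds pinned at 23 nl, and the mixture incubated 2 h at room temperature. Read-out: fluorescence polarization of VDR–SRC2-3 peptide binding.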
# G9a block – G9a (human) methyltransferase inhibition; actives 8.8% (n = 350,000); G9a H3K9 monomethylation, AlphaScreen, 2 h; AID 504332; Potency, µM (titrated, usually from 102 µM), inactives show at the top dose activity, negative = inhibition, usual class: inhibitors; Q96KQ7; note: % is set by controls: 0 for no effect and ±100 for the full control effect; nearly all actives have a fitted effect of over 75% in size
# Target sequence (Q96KQ7 913-1193 limits assumed): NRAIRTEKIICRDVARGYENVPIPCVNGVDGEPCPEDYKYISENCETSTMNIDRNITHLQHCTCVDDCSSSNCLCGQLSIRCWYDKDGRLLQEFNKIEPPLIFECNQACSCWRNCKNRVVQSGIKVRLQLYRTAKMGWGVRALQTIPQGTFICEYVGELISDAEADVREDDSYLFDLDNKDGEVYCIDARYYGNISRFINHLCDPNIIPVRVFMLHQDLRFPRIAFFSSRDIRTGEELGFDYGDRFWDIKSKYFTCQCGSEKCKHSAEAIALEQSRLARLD
#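 AlphaScreen read-out: biotin-H3K9 peptide (500 nM) methylation by 20 nM enzyme with 20 uM SAM, 2 h at room temperature after 15 min compound preincubation; anti-monomethyl H3K9 antibody plus donor/acceptor beads, 10 min dark.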
# Sfp PPTase inh – Sfp phosphopantetheinyl transferase inhibition. actives 3.5% (n = 310,000). Potency, µM, inactives show largest response in the series, negative = inhibition, hits mostly inhibitors. Biochemical Sfp PPTase activity, qHTS. AID 1490. Q9F4F7;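 note: the enzyme is Sfp with the accession as filed and its product quenches rhodamine fluorescence; 0% = enzyme reaction without inhibitor and -100% = no enzyme wells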
#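 After 15 min at room temperature with compound, 15 nM Sfp received 5 uM rhodamine-CoA plus 12.5 uM BHQ-2-ybbR (50 mM Hepes pH 7.6, 10 mM MgCl2). Rate came from the fluorescence difference over 30 min, ex 525/em 598 nm.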
# 12-LOX inh – blocks human arachidonate 12S-lipoxygenase | P18054 | purified 12hLO, xylenol orange hydroperoxide absorbance | Potency, µM (doses to about 108 µM), for inactives: at the highest dose activity change, negative = inhibition, most hits filed as inhibitors | actives 1.1% (n = 580,000); note: % is set by controls: 0 for no effect and ±100 for the full control effect
#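 Purified human 12hLO (150 nM final) in 25 mM Hepes, 0.01% Triton X-100, pH 7.0 was preincubated 15 min at room temperature with compound. Then 40 uM arachidonic acid was added, 30 min. Hydroperoxide was read by Fe-XO absorbance ratio 573/405 nm.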
# Starred values were filed as active, the others as inactive; ? = inconclusive; / = not tested or not shown; [ ] = remark or other dose. Many of the other results were omitted from the sample, so hits are more common in it than they were. Calls come from the whole dose curve; as a rule, active = well fitted curve in the direction sought with a large enough effect; inconclusive = small, poorly fitted or top-dose-only effect, or another doubt; inactive = no such curve, though single readings can be large; an effect the other way counts as inactive or inconclusive. Potency is the fitted concentration of half-maximal effect.
SMILES,GRP78 ERSR act,VDR inh,G9a block,Sfp PPTase inh,12-LOX inh
CCOC(=O)c1c(NC(=O)c2nc3nc(C)cc(C(F)F)n3n2)sc2c1CCC(CC)C2 (stereo unspecified),/,/,/,/,13%
O=C(Nc1ccc(F)c([N+](=O)[O-])c1)C(=O)c1c(O)[nH]c2ccccc12,1%,-15%,28µM*,20µM*,0%
CC(C)Cc1nnc(NC(=O)c2nn(Cc3ccccc3)c(=O)c3ccccc23)s1,/,/,/,/,30%
COc1ccc(-n2c(Cc3cccn3C)nnc2SCC(=O)NCc2ccc(F)cc2)cc1,-2%,-6%,45µM*,-12%,394%
COc1ccc(Cc2n[nH]c(=S)n2-c2ccc3c(c2)OCCO3)cc1,-1%,1%,8.9µM*,-24%,?
O=C(COc1coc(CN2CCc3ccccc32)cc1=O)N1CCCCC1,-1%,6%,71µM*,/,-9%
CCCCn1nnnc1SCC(=O)Nc1sc2c(c1C#N)CCCC2,-4%,-2%,?,11%,?
Cc1ccc2oc(C(=O)NCCc3nc(-c4ccccc4)no3)cc(=O)c2c1,/,/,/,/,1%
CCN(CC)c1ccc(CNc2nc3ccccc3n2CC)cc1,-3%,25%,32µM*,3%,-15%
CC(C)C[C@H]1CNC(=S)N1C[C@H]1CCCN1C[C@H](Cc1ccccc1)N1C[C@H](Cc2ccc(O)cc2)N(CCc2ccccc2)C1=S,-4%,/,/,/,?
O=C(NC1CCCC1)c1ccc(CSc2nc3cccnc3n2Cc2ccccc2F)cc1,1%,5%,?,/,-21%
COc1cc(/C=C2\NC(=S)N(C)C2=O)ccc1O,1%,4%,?,?,?
O=C(Nc1ccc2ccccc2c1)C1CCCCC1,/,/,/,/,10%
CC1CN(S(=O)(=O)c2cccc(C(=O)OCCOc3ccccc3)c2)CC(C)O1 (stereo unspecified),-3%,-16%,5%[12.7 µM],/,3%
CCOC(=O)CN1NC2(CCCCC2)NC1=S,-5%,-18%,?,28µM*,?
CCCOC(=O)C(C#N)c1nc2ccccc2nc1Cl (stereo unspecified),/,/,/,/,18µM*
COc1ccc(N2CCN(C(=O)c3ccc(CS(=O)c4cccc(C)c4)o3)CC2)cc1 (stereo unspecified),-1%,-11%,56µM*,2%,?
Cc1ccc(OCCCCN2CCC(C)CC2)cc1,-7%,-7%,-32%,-18%,/
Cc1ccc(S(=O)(=O)N2CCN(C(=O)CN3CCc4ccccc4C3)CC2)cc1,2%,7%,?,45µM*,?
Cc1ccc(C(=O)N/C(=C/c2ccco2)C(=O)N2CCOCC2)cc1,-3%,-10%,?,17%,-17%
O=C(O)c1ccc2c(=O)n3c(nc2c1)/C(=C/c1ccc(C(F)(F)F)cc1)CC3,-2%,-19%,0%,9%,?
Cc1ccc(N=N/C(=C\O)C(=O)c2ccc(Cl)cc2)cc1,0%,3%,25µM*,10%,?
COc1c(C)cccc1C(=O)Nc1sc2c(c1C(N)=O)CCCC2,/,/,/,/,-15%
Cc1ccc(NC(=O)CN(C)C(=O)c2ccc(S(=O)(=O)N(C)c3ccccc3)cc2)cc1,1%,12%,56µM*,4%,?
O=C1c2ccccc2-c2ccccc21,/,/,/,/,-1%
SMILES,GRP78 ERSR act,VDR inh,G9a block,Sfp PPTase inh,12-LOX inh
COc1cccc(NC(=O)CSc2nnc(COc3ccccc3)n2Cc2ccco2)c1,/,/,/,/,5%
O=C(O)c1ccc(NC(=S)NC(=O)c2cccc(COc3ccccc3)c2)cc1,3%,-13%,28µM*,50µM*,7.9µM*
CCOc1cc(/C=C2\CN(CC)C/C(=C\c3ccc(O)c(OCC)c3)C2=O)ccc1O,-19%,?,28µM*,-14%,?
CCc1nnc(N/N=C/c2cc(Br)c(O)cc2O)n1N,-12%,5%,50µM*,50µM*,12%
Cc1onc(-c2ccccc2)c1C(=O)N/N=C/c1cccs1,-3%,-4%,32%,12%,4%
C=C1CCN(c2ccc(C(=O)NCCC)cc2[N+](=O)[O-])CC1,2%,-7%,/,/,?
N=C1N(c2ccccc2)C(=S)C(=Nc2ccccc2)N1c1ccccc1,-1%,8.9µM*,/,/,?
COc1ccc(CNC(=O)C[C@@H]2CCNC[C@@H]2Cc2cc(-c3ccc(C(C)(C)C)cc3)on2)cc1,/,/,/,/,18µM*
CCOc1ccc(-c2cc3ccccc3[nH]2)cc1,/,/,/,/,13µM*
Oc1c(Br)cc(Br)c(/C=N/n2c(-c3ccccc3)n[nH]c2=S)c1Br,6%,?,/,?,18µM*
Cc1sc2ncnc(Sc3ccccc3C(=O)Nc3ccc(C#N)cc3)c2c1C,1%,-17%,?,-5%,-27%
CONC(=O)c1ccccc1Cc1ccccc1,/,/,/,/,-2%
Cc1ccc(C(=O)n2c(=S)nc3ccccn32)cc1,/,/,25µM*,?,/
NS(=O)(=O)c1ccc(NC(=S)NC2CCCCCC2)cc1,0%,-12%,?,25µM*,?
CCN1C(=O)C(Cc2cc(OC)ccc2OC)c2ccccc21 (stereo unspecified),/,/,/,/,-8%
O=C1CC(c2ccccc2)N(C(=O)CNC(=O)c2ccc3ncccc3c2)CCCCCCN1 (stereo unspecified),/,/,/,/,8%
Cc1ccccc1NC(=O)CN1CCN(C)CC1,-5%,-12%,10µM*,?,?
NC(=O)c1sc2nc(-c3ccccc3)ccc2c1N,4%,?,/,13%,?
CCN1C(=O)CCC2(C(=O)NCCN(C)C3CCCCC3)CCCC=C12 (stereo unspecified),/,/,/,/,82%
CC(C)N(Cc1ccccc1)C(=O)CCn1cnc2c1c(=O)n(C)c(=O)n2C,/,/,/,/,11%
Cn1ncc(S(=O)(=O)Cc2ccccc2)c(Cl)c1=O,-1%,?,/,6.3µM*,14µM*
COC(=O)CCC(=O)OC1(C)C(=O)C2=CN(CCCCO)C(c3ccc(OC)cc3)=CC2=C(Br)C1=O (stereo unspecified),/,/,35µM*,-18%,/
CC(=O)C1=C(O)C(=O)N(Cc2cccnc2)C1c1ccccc1 (stereo unspecified),-5%,2%,?,-8%,-26%
CC(C)(C(=O)NC1CCCCCC1)c1ccccc1,/,/,/,/,121%
CCS(=O)(=O)N1CC2(CN(C(=O)Cc3ccccn3)[C@@H](CO)c3[nH]c4cc(OC)ccc4c32)C1,/,/,/,/,-28%
SMILES,GRP78 ERSR act,VDR inh,G9a block,Sfp PPTase inh,12-LOX inh
CCOC(=O)CCC(=O)c1c(C)oc2ccc(OC)cc12,-7%,-3%,-4%[12.7 µM],17%,-2%
CCOC(=O)C1=C(C)N(c2ccccc2)C(=O)C1CC(=O)O (stereo unspecified),-3%,13%,18µM*,11%,12%[57.4 µM]
Cc1cc(CNC(=O)Cn2nc(C)c([N+](=O)[O-])c2C)c2ccccc2n1,-4%,1%,35µM*,16%,-18%
COc1ccc(-n2c(=S)[nH]c3ccccc32)cc1,2%,7%,3.5µM*,45µM*,28µM*
O=C(c1ccc2c(c1)OCO2)N1CCC(c2nc3c(nnn3Cc3cccc(Cl)c3)c(=O)[nH]2)CC1,/,/,/,/,13µM*
CCC(c1nc2ccccc2[nH]1)N(C(=O)Cc1cc(OC)cc(OC)c1)c1ccc(N2CCOCC2)cc1 (stereo unspecified),-2%,/,/,/,1%
COc1ccc2c(c1)CC/C(=C\c1ccc(OC)c(Cn3nc(C)cc3C)c1)C2=O,-8%,-8%,?,35µM*,0%

# Screens (PubChem)
